Assay outcomes: PubChem BioAssay, National Center for Advancing Translational Sciences (NCATS)
Only some compounds are listed: those with a hit (about 18% of all), similar ones and a draw of the others.
IL-1B inflam inh: inflammasome signaling inhibition, IL-1 beta readout; activity change, % at 57.5 µM; AID 743279; 4.7% of 360,000 active; THP-1 LPS/ATP IL-1B secretion, AlphaLISA, 16 h; hits give low values; in the data active = activity change below about -50%; inconclusive = mostly about -30% to -49%
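THP-1 cells pretreated 1 hr with compounds (up to 57.5 uM final), then stimulated with LPS (250 ng/mL final) plus ATP (1.25 mM final); secreted IL-1B measured by AlphaLISA after 16 hr, decreased signal indicating inhibition.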
CtBP-E1A inh: CtBP/E1A binding inhibition; AlphaScreen GST-E1A/His-CtBP binding, 1536-well; hits give low values; activity change, % (no concentration beside the values); 0.49% of 340,000 active; in the data active = activity change below about -65%; inconclusive = mostly about -30% to -63%
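Homogeneous bead-based format: GST-tagged E1A captured on glutathione donor beads, His-tagged CtBP on nickel acceptor beads; compounds precede bead addition by 2 h at 37 °C.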
TDP1 inh: TDP1 (human) enzyme inhibition; Q9NUW8; recombinant TDP1, AlphaScreen DNA substrate cleavage; Potency, µM (series often up to 130 µM), for the others: at the top dose activity change, negative = inhibition, hits mostly inhibitors; AID 485290; 0.28% of 350,000 active; also: potency is read from the fitted curve at half-maximal effect; nearly all actives have a fitted effect of over 40% in size
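Enzyme-compound mixtures sat 15 min at room temperature, followed by a 5 min reaction with 15 nM final substrate and 10 min with AlphaScreen beads. Recombinant human Tdp1 was used at 1 nM final.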
DT40 TDP1 no CPT: qHTS for Inhibitors of human tyrosyl-DNA phosphodiesterase 1 (TDP1): qHTS in cells in absence of CPT; DT40 Tdp1-/- hTDP1 cells, no CPT, ATP luminescence, 48 h; 15% of 420,000 active; Potency, µM (doses to about 46.2 µM), for the others: at the highest dose activity change, negative = growth inhibition, hits mostly inhibitors; also: potency is read from the fitted curve at half-maximal effect; nearly all actives have a fitted effect of over 55% in size
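Growth kinetics read by CellTiter-Glo luminescence after ≥48 hr at 37 °C. Cells: DT40 Tdp1-/- stably carrying human TDP1, 400 per well, compound exposure in the absence of CPT (DMSO vehicle).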
DT40 TDP1 CPT: DT40-hTDP1 cell growth loss with CPT; chicken DT40 Tdp1-/-;hTDP1 cells + 20 nM CPT, ATP luminescence, 48 h; Potency, µM (series often up to 46.2 µM), without a hit: at the highest dose activity change, negative = growth inhibition, hits mostly inhibitors; 12% of 420,000 active; AID 686979; also: potency is read from the fitted curve at half-maximal effect; nearly all actives have a fitted effect of over 55% in size
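Chicken DT40 Tdp1-/- cells complemented with human TDP1, 400 cells/well, exposed to compounds plus 20 nM camptothecin for at least 48 h at 37 C; viability read as ATP content by CellTiter-Glo luminescence.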
Six1-Eya2 inh: inhibitors of human Six1/Eya2 interaction. Q15475+O00167. AlphaScreen GST-Six1/His-Eya2 binding, biochemical; hits give low values. activity change, % (no concentration beside the values). 0.56% of 360,000 active; in the data active = activity change below about -65%; inconclusive = mostly about -30% to -63%
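AlphaScreen with GST-Six1 and His-Eya2 (5X mix: 250 nM and 500 nM), glutathione donor and nickel acceptor beads; buffer 50 mM Tris pH 8.0, 300 mM NaCl, 1 mM TCEP; 1 h at 37 C in the dark.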
Starred values were filed as active, the others as inactive; ? = inconclusive; nt = not tested or not shown; [ ] = remark or other dose. Unless noted, calls follow the shape of the dose curve; as a rule, active = well fitted curve in the direction sought with a large enough effect; inconclusive = small, poorly fitted or top-dose-only effect, or another doubt; inactive = no such curve, though single readings can be large; an effect the other way counts as inactive or inconclusive. % is scaled to controls: 0 for no effect and ±100 for the full control effect.

SMILES | IL-1B inflam inh | CtBP-E1A inh | TDP1 inh | DT40 TDP1 no CPT | DT40 TDP1 CPT | Six1-Eya2 inh
CCOc1ccc(S(=O)(=O)N2CCN(C)CC2)cc1NC(=O)c1ccccc1F | nt | 1 | 19% | ? | ? | -69*
O=C(NCc1ccccc1)C(c1ccc(C(F)(F)F)cc1)n1c(=O)c(-c2ccccc2)nc2ccccc21 (configuration not stated) | 37 | 0 | nt | -80% | -71% | 4
COc1ccccc1C(=O)N1[C@@H](C(C)C)COc2cc(Br)ccc2S1(=O)=O | 18 | 4 | nt | 16µM* | ? | -6
O=C(CCC1N=C2c3ccccc3N=C(SCc3ccccc3F)N2C1=O)NCc1ccc(F)cc1 (configuration not stated) | nt | nt | 1% | 26µM* | ? | nt
COc1cccc(OC)c1C(=O)Nc1cccc(-c2nc3cc(C)cc(C)c3o2)c1 | nt | nt | 2% | 7.3µM* | 13µM* | nt
COC(=O)c1cc2c(C)c(C)c3ccccn3c-2c1C(=O)OC | -13 | ? | 4% | ? | 26µM* | ?
O=C(CC1SC(N2CCCC2)=NC1=O)Nc1ccc(C(=O)N2CCN(c3cccc(Cl)c3)CC2)cc1 (configuration not stated) | -50* | -2 | 4% | ? | 15µM* | -2
CC1(c2ccc(OCC#N)cc2)C=C(c2ccc(OCC#N)cc2)n2nc(C(F)(F)F)nc2N1 (configuration not stated) | -86* | -6 | 6% | ? | ? | 0
COc1ccc(-c2cc(C(=O)N3CCN(c4ccccc4)CC3)no2)cc1OC | 13 | -23 | 6% | ? | -29% | -28
N#C/C(=C(/O)COC(=O)COc1cccc(Br)c1)c1nc2ccccc2[nH]1 | 131 | nt | nt | -12% | ? | 0
Cc1nc2ccccc2c2oc(C(=O)N3CCC(N4CCCCC4)CC3)cc12 | ? | -8 | -3% | ? | ? | -8
O=C(NCc1ccco1)c1ccc2c(c1)N(Cc1ccccc1)CCS2 | ? | nt | 10% | -12% | -14% | -14
CC(C)(C)OC(=O)NCCC(=O)N/N=C/c1ccc2ncccc2c1 | 6 | -20 | 1% | ? | 2% | ?
O=[N+]([O-])c1ccccc1N=Nc1ccc(O)cc1O | -2 | 10 | nt | 26µM* | ? | -8
CCN(C(=O)COC(=O)/C=C/c1ccccc1Cl)c1c(N)n(Cc2ccccc2)c(=O)[nH]c1=O | -13 | -8 | -10% | ? | ? | 7
O=C(O)CN1C(=O)/C(=C/c2ccc(N3CCCCC3)o2)SC1=S | 7 | -3 | 50µM* | 23µM* | ? | ?
C=C1C(=O)C=C[C@]2(C)C[C@@H]3OC(=O)[C@](C)(O)[C@H]3C[C@@H]12 | -110* | 4 | 4% | 1.3µM* | 1.8µM* | 0
COc1cccc(C2c3cc4c(cc3OC(N3CCOCC3)C2C)OCO4)c1O (configuration not stated) | 0 | 3 | nt | 8.2µM* | -91% | -9
Cc1cccc(N2CCN(C(=O)c3ccccn3)CC2C)c1 (configuration not stated) | 5 | 4 | 5% | -18% | ? | -2
Cc1ccc(Cn2c(=S)[nH]c3ccc(N4CCOCC4)cc3c2=O)o1 | ? | 2 | nt | 16µM* | ? | -20
